Results on 86 molecules are retold here after PubChem BioAssay AID2528 (National Center for Advancing Translational Sciences (NCATS), 2010).

Screen size: about 350,000 compounds; about 700 (0.2%) were called active. The entries come from a sample that favours actives as a whole. A number with no mark means an inactive call. Calls come from the whole dose curve; as a rule, active = well fitted inhibition curve with a large enough effect; inconclusive = small, poorly fitted or top-dose-only effect; inactive = flat fitted curve, though single readings scatter.
Potency is the fitted concentration of half-maximal effect.

For this experiment, the target named is RecQ-like DNA helicase BLM (Homo sapiens) (UniProt P54132). In words: qHTS Assay for Inhibitors of Bloom's syndrome helicase (BLM).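 For activity change, negative = inhibition: plate controls were vehicle for no effect and no enzyme for full effect.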 Note: nearly all actives have a fitted effect of over 35% in size. Particulars: recombinant BLM DNA unwinding, fluorescence dequenching; series mostly up to 56.1 µM; activity change, negative = inhibition: at the top concentration. On the technique in general: Quantitative high-throughput screening tests each substance at several concentrations.
Sequence of RecQ-like DNA helicase BLM (Homo sapiens) (P54132 whole entry, looked up): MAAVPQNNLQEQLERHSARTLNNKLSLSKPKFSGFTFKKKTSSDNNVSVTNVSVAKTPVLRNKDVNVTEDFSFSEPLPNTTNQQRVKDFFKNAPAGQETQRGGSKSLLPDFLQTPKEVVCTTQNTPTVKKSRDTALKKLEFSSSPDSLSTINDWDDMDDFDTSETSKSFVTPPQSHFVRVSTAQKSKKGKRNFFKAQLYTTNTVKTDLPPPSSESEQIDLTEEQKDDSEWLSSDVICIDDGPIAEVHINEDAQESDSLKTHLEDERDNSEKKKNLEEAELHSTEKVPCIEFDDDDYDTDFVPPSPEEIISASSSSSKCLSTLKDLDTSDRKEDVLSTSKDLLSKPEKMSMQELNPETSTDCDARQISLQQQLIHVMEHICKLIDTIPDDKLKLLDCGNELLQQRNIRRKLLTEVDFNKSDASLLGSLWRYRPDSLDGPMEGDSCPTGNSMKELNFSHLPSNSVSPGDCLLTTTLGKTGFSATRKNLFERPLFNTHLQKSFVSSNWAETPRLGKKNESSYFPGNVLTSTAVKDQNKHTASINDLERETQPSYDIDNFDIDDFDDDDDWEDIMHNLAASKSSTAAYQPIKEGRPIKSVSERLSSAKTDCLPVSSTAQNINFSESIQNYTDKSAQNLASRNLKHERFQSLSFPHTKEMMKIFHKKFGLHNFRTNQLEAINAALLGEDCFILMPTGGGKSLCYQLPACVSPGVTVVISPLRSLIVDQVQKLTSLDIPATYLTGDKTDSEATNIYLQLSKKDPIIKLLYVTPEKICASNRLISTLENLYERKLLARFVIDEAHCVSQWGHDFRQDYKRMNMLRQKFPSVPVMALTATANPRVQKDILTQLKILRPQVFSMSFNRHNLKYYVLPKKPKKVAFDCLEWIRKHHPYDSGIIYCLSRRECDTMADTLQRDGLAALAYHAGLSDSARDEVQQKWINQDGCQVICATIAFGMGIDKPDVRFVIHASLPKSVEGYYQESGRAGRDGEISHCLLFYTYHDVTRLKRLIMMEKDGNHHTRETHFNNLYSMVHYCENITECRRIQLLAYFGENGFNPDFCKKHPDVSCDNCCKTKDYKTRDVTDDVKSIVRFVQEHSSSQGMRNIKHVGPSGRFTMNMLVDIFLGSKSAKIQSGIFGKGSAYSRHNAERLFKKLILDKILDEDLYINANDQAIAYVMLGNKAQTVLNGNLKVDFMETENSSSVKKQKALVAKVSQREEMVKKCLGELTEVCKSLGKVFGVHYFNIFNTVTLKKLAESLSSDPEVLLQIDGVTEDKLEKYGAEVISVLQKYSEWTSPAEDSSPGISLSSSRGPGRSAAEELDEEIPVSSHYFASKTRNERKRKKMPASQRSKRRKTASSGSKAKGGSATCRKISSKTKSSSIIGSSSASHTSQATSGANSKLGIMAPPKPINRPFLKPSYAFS
In the case of `COC(=O)c1ccc2c(c1)N(CC(=O)Nc1ccc(C)c(C)c1)C(=O)c1ccccc1S2`, the “activity change, negative = inhibition” value was -3.02%. The same measure, in the same setting: the result for `CO[C@H]1COC(=O)[C@@H](OCc2ccccc2)/C=C\[C@H](C)[C@@H](OC)COC(=O)[C@H](OCc2ccccc2)/C=C\[C@@H]1C` reads 6.6% [at 12.4 µM]; that for `COC(=O)CC1c2ccccc2C(Cc2ccc(OC)cc2)=C(C)N1C(=O)OC` (stereo unspecified), 1.25% [at 12.4 µM]; that for `O=C(OCc1ccccc1)c1ccc(O)cc1`, -3.18%. `CCCn1c(C)nc2c(NCCCCN(CC)CC)nc(C)nc21`: the “activity change, negative = inhibition” value was -7.03%. Regarding `Cn1c2ccccc2c(=O)c2c(=O)n(Cc3ccco3)c(COc3ccccc3)nc21`, the Potency was 8.91 µM (active). For the molecule `CC(C)C(N)C(=O)OCCOCn1cnc2c(=O)[nH]c(N)nc21` (stereo unspecified), the “activity change, negative = inhibition” value was -7.58%. Still for that read-out and setting: the result for `COC(=O)C1=C(C(=O)OC)[C@@H]2N(Cc3ccccc3)c3ccccc3[C@@]23C[C@@H](C(=O)OC)N(S(=O)(=O)c2ccc(C(F)(F)F)cc2)C3=N1` reads 0.18% [at 12.4 µM]; that for `COc1cccc(-c2cc(=O)c3cc(NC(=O)c4ccc(C)cc4)ccc3[nH]2)c1`, 1.5% [at 75.6 µM]; that for `N#Cc1ccccc1-c1ccc2ncnc(NCc3cccnc3)c2c1`, -6.8%. `C/C=C/C=N/NC(=O)c1ccncc1`: the “activity change, negative = inhibition” value was 2.91%.

Regarding `Nc1nc2[nH]c(=O)c(=O)[nH]c2c(=O)[nH]1`, the “activity change, negative = inhibition” value is 5.91%. Regarding `C=C1O[C@@](CO)(n2cnc3c(N)ncnc32)[C@H](O)[C@@H]1O`, the “activity change, negative = inhibition” value is 0.613%. Consider `N#Cc1cccc(CS(=O)(=O)c2nnnn2-c2cc(C(F)(F)F)cc(C(F)(F)F)c2)c1`, for which the “activity change, negative = inhibition” value is 2.23%.

Take `CN1C(=O)CN2CCc3ccccc3C2c2cc(Cl)ccc21` (stereo unspecified): the “activity change, negative = inhibition” value is 3.82%.

Take `COC(=O)C1(C)C=CC2(CCCCC2)N1C(C)=O` (stereo unspecified): the “activity change, negative = inhibition” value was -1.29%. With `CC1CN(C(=O)N2CCC(C(=O)NCc3ccco3)CC2)c2cc(Cl)ccc2O1` (stereo unspecified), the “activity change, negative = inhibition” value is -7.62%. As to `CCOC(=O)C1CCCN(C(=O)c2ccc3c(c2)sc2nc(-c4ccc(CC)cc4)cn23)C1` (stereo unspecified), the “activity change, negative = inhibition” value was -2.58%.

Turning to `Clc1ccccc1CSc1nncn2c1cc1occc12`, the “activity change, negative = inhibition” value was -3.01%. Consider `O=C(c1cc2c(s1)CCC2)N1CCN(c2ccccc2)CC1`, for which the Potency is 12.6 µM (active). As to `O=c1cc2nc(-c3ccccc3)nc(SCCOc3ccc(Cl)cc3)n2[nH]1`, the “activity change, negative = inhibition” value is -17.2%.

For `C[C@@H]1C[C@H]2[C@@H]3C[C@H](F)C4=CC(=O)C=C[C@@]4(C)[C@]3(F)[C@H](O)C[C@]2(C)[C@@]1(O)C(=O)CO`, the “activity change, negative = inhibition” value is 2.68% [at 21.4 µM].

As to `O=C(Nc1cccc(F)c1)N1CCC2(CC1)CCN(S(=O)(=O)c1ccccc1)CC2`, the “activity change, negative = inhibition” value was -3.85%. Still for that read-out and setting: the result for `O=C(N/N=C/c1ccco1)c1ccc(NC(=O)C2CC2)cc1` reads -5.07%. Take `COc1ccc2c3c1OC1CC(O)C=C[C@@]31CCN(C)C2` (stereo partly specified): the “activity change, negative = inhibition” value is -12.8%.

Turning to `N#Cc1c(C(F)(F)F)cc(-c2cccs2)nc1N1CCCCC1`, the “activity change, negative = inhibition” value is -2.96%. In the case of `Cc1cccc(C)c1NC(=O)NC1=CCCN1C`, the “activity change, negative = inhibition” value is -6.49%. With `O=C1CN(Cc2ccccc2)S(=O)(=O)c2ccccc21`, the “activity change, negative = inhibition” value is -3.21%. As for `CN1CCCC1CCO[C@@](C)(c1ccccc1)c1ccc(Cl)cc1` (stereo partly specified), the “activity change, negative = inhibition” value was -0.377%. Still for that read-out and setting: the result for `COc1ccc(OCCCn2c(C3CC(=O)N(c4ccc(F)cc4)C3)nc3ccccc32)cc1` (stereo unspecified) reads -6.91%.

As to `CCOc1ccc(NC(=O)c2ncoc2-c2ccco2)cc1`, the “activity change, negative = inhibition” value was -4.8%. Same read-out and setting: for `O=C(c1ccncc1)N1CCC2(CCCN(C(c3ccccc3)c3ccccc3)C2)CC1` the value was -8.72%. Same read-out and setting: for `COc1cccc(S(=O)(=O)NCc2ccc(C(=O)NCc3ccccn3)cc2)c1` the value was 0.376%.

With `COc1ccccc1CNc1cc(-c2ccccc2CN(C)C)ncn1`, the “activity change, negative = inhibition” value is -4.32%. On to `CCOc1ccc(OCC)c(NC(=O)CN(c2ccc(C)cc2)S(=O)(=O)c2c(C)n[nH]c2C)c1`, for which the “activity change, negative = inhibition” value was -16.1%.

Regarding `CCN1CC=C2C(C#N)=C(N)C(C#N)(C#N)[C@H](c3ccoc3)[C@H]2C1`, the Potency is 28.2 µM (active). Regarding `Cc1cc(N=Nc2ccc3ccccc3c2)ccc1O`, the “activity change, negative = inhibition” value is -11%. On the same count and under the same terms, the result for `COC(=O)[C@@]1(Cc2ccc(F)cc2)[C@@H]2[C@@H](CC(=O)[C@H]2CC(=O)C(=O)N2CCCC2)CN1C(=O)c1ccccc1` reads -2.36%. `C=C(C)CNC(=S)N/N=C/c1ccccc1OCC(=O)O`: the “activity change, negative = inhibition” value is 2.68%. Regarding `CC(=O)OC1C([N+]2(C)CCCCC2)C[C@H]2C3CC[C@H]4C[C@H](OC(C)=O)C([N+]5(C)CCCCC5)CC4(C)C3CCC12C` (stereo partly specified), the “activity change, negative = inhibition” value is 112%. Same read-out and setting: the result for `CC(C)(C)c1ccc(OC2C=CC(C#Cc3ccccc3)OC2CO)cc1` (stereo unspecified) reads -1.55% [at 12.4 µM]; that for `COc1ccc(NC(=O)COCc2cc(-c3ccco3)on2)cc1`, 0.68%; that for `O=C(Nc1cc(C(=O)Nc2ccc(S(=O)(=O)O)cc2)cc(C(=O)Nc2ccc(S(=O)(=O)O)cc2)c1)Nc1cc(C(=O)Nc2ccc(S(=O)(=O)O)cc2)cc(C(=O)Nc2ccc(S(=O)(=O)O)cc2)c1`, -1.71%. With `CN(C)c1cccc(C(=O)Nc2nc3ccc(S(=O)(=O)NC(C)(C)C)cc3s2)c1`, the “activity change, negative = inhibition” value was -6.17%. Same read-out and setting: the result for `CCOc1[nH]n(-c2ccc(Cl)cc2)c(=O)c1C=Nc1ccc(O)cc1` reads -10.3%; that for `COc1ccc2c(-c3ccccc3)cc(SCC(=O)N(C)C3CCS(=O)(=O)C3)nc2c1` (stereo unspecified), -2.06%. Same read-out and setting: the result for `Cn1c(COc2ccc(Cl)cc2)nc2ccccc2c1=O` reads -4.82%; that for `O=c1c(-c2cc(F)cc(F)c2)nc2cnc(Oc3ccccc3)nc2n1C[C@H]1CCCO1`, -7.56%; that for `COC(=O)[C@@]1(C)C=C[C@@H](Cc2ccccc2)N1C(C)=O`, 0.615%. Still for that read-out and setting: the result for `COc1ccccc1CNC(=O)C(=O)NCC(c1cccs1)S(=O)(=O)c1cccs1` (stereo unspecified) reads -2.66%; that for `O=c1cc(-c2ccc(O)cc2)oc2c(-c3cc(-c4cc(=O)c5c(O)cc(O)cc5o4)ccc3O)c(O)ccc12`, 0.459%. As for `CCc1nc(-c2cc(S(=O)(=O)N3CCN(c4ccc(OC)cc4)CC3)ccc2OC)no1`, the “activity change, negative = inhibition” value was -13.5%. On the same count and under the same terms, the result for `CCOC(=O)C1=NO[C@@]2(C=C(Br)C(=O)[C@H]3O[C@H]32)C1` reads 4.08%. `CC(=O)Oc1c2c(c3c(c1CC=C(C)C)O[C@@]14C(=CC5CC1C(C)(C)OC4(C/C=C(\C)C(=O)O)C5=O)C3=O)OC(C)(CCC=C(C)C)C=C2` (stereo partly specified): the “activity change, negative = inhibition” value was -15.4%. Take `Cc1ccc(-c2nnc(SCC(=O)NCc3ccccc3)nc2-c2ccc(C)cc2)cc1`: the “activity change, negative = inhibition” value is -9.64%. Take `C=CCC(C)(O)c1ccco1` (stereo unspecified): the “activity change, negative = inhibition” value is 1.35%.

Take `COc1ccc(-c2nc3c(c(SCC(=O)Nc4ccc(C(=O)O)cc4)n2)Cc2ccccc2O3)cc1`: the Potency was 7.08 µM (active). As for `Cc1cccc(CNc2ccnc(-c3cccnc3)n2)c1`, the “activity change, negative = inhibition” value is -2.36%. Consider `CNc1nc(Nc2ccc(C)c(Cl)c2)nc(N)c1[N+](=O)[O-]`, for which the “activity change, negative = inhibition” value was -3.82%. On to `CCCc1nc2c(c(=O)c3ccccc3n2C)c(=O)n1C1CCCCCC1`, for which the “activity change, negative = inhibition” value was -2.78%.

Turning to `CC(C)=CC1C(C(=O)O)C1(C)C` (stereo unspecified), the “activity change, negative = inhibition” value is 0.827%. The same measure, in the same setting: for `FC(F)(F)c1ccccc1-c1cc(NCc2ccccc2)ncn1` the value was -0.252%; for `Cc1ccc(-c2ncc(Cl)cc2-c2ccc(S(C)(=O)=O)cc2)cn1`, 2.81%; for `COc1ccc(NS(=O)(=O)c2cc3c4c(c2)CC(=O)N4CCC3)cc1Cl`, 1.48%. With `Cc1ccc(N=C2NC(=O)/C(=C/C=C/c3ccco3)S2)cc1C`, the Potency is 11.2 µM (active). As to `COc1cccc(Nc2nc(N)c([N+](=O)[O-])c(NCc3ccco3)n2)c1`, the Potency was 3.55 µM (active).

Regarding `Cn1c(N)c(C(=O)COC(=O)c2cc(C(F)(F)F)nc3c(C(F)(F)F)cccc23)c(=O)n(C)c1=O`, the “activity change, negative = inhibition” value was -3.53%. In the case of `CN(c1ccccc1)c1nc(N)c([N+](=O)[O-])c(NCc2ccco2)n1`, the “activity change, negative = inhibition” value was -4.92%. Regarding `CCOC(=O)C1CCCN(C(=O)Cn2ncc3c(C)n(Cc4ccc(F)cc4)c(C)c3c2=O)C1` (stereo unspecified), the “activity change, negative = inhibition” value is -2.99%. `O=C(CCOc1ccccc1)N(Cc1cccnc1)c1nc2ccc(Cl)cc2s1`: the “activity change, negative = inhibition” value is -2.17%. As for `Nc1ccc2nc3c(=O)[nH]c(=S)[nH]c3nc2c1`, the Potency is 2.82 µM (active).

As for `Cc1[nH]c2ccccc2c1C(c1ccccc1)c1cccs1` (stereo unspecified), the “activity change, negative = inhibition” value was -2.8%. `COC(=O)C1(C)C=CCN1C(=O)c1ccccc1` (stereo unspecified): the “activity change, negative = inhibition” value is -5.29%. With `COC1[C@H](OC(N)=O)C(O)[C@H](Oc2ccc3c(O)c(NC(=O)c4ccc(O)c(CC=C(C)C)c4)c(=O)oc3c2C)OC1(C)C` (stereo partly specified), the “activity change, negative = inhibition” value was -11.1%. As for `C=C1C(=CC=C2CCC[C@@]3(C)[C@@H]2CC[C@H]3[C@H](C)CCCC(C)C)C[C@@H](O)C[C@@H]1O`, the “activity change, negative = inhibition” value was -22.4%. Regarding `COc1c(O)c2c(=O)cc(OC)c3c4c(OC)cc(=O)c5c(O)c(OC)c6c(c(c1C[C@@](C)(O)[C@H]6C(C)=O)c23)c54`, the “activity change, negative = inhibition” value was -7.75%.

For `CC(C)(O)CCC(O)[C@@](C)(O)C1CC[C@]2(O)C3=CC(=O)C4CC(O)C(O)C[C@]4(C)C3CC[C@]12C` (stereo partly specified), the “activity change, negative = inhibition” value is 5.66%. In the case of `Cc1ccc(C(=O)O)cc1-c1ccc(/C=C2\SC(=O)N(CC(=O)Nc3ccc4c(c3)OCO4)C2=O)o1`, the Potency is 25.1 µM (active). `CO[C@H]1COC(=O)[C@@H](C)NC(=O)C/C=C\[C@@H](C)[C@H](OC)COC(=O)C/C=C\[C@@H]1C`: the activity change, negative = inhibition was 0.711% [at 12.4 µM]. `CCCCC/C=C\C/C=C\C/C=C\CCCCC(=O)NCC(=O)O`: the “activity change, negative = inhibition” value is -0.391%. Still for that read-out and setting: the result for `COC(=O)C(C(=O)OC)[C@@H](NC=O)c1ccccc1` reads -1.06%. Turning to `CC1(C)OC2CC(=O)OC[C@@]23C1CC(=O)[C@]1(C)C3CC[C@@]2(C)C(c3ccoc3)OC(=O)C3O[C@@]321` (stereo partly specified), the “activity change, negative = inhibition” value is -17.7%.

Turning to `O=c1c(CCc2ccccc2)nc2cncnc2n1C1CC1`, the “activity change, negative = inhibition” value is 3%. For the molecule `Cc1ccc(/C=C(\C#N)C(=O)Nc2cccc3ncccc23)o1`, the Potency was 7.94 µM (active). `Oc1ccc(N=Cc2sc3ccccc3c2Cl)cc1`: the Potency is 20 µM (active).

In the case of `COc1ccccc1CNc1ccnc(-c2c(C)noc2C)n1`, the “activity change, negative = inhibition” value was -3.97%.
